Drawing on PubChem BioAssay (NCI), this text covers growth for twelve compounds.

Several values for one entry are separate records, joined by “and”; a condition that tells them apart may be missing. Equal entries are not always repeated. The panel holds about 83,000 compounds, 20% with a hit somewhere; the sample as a whole holds those more often.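 48-hour exposure, single concentration, 96-well plates; percent growth endpoint where 0 means no net growth. Active: below 10.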 Activity calls are given as the source filed them.

Among the test systems are DU-145 prostate; K-562 leukemia; MALME-3M melanoma; MDA-MB-231 breast; RXF 393 renal; SF-268 CNS; SF-295 CNS; SF-539 CNS; UACC-257 melanoma; M14 melanoma.
Holding throughout (test): NCI-60 one-dose screen, 48 h (100 = growth as untreated, 0 = no growth, -100 = all killed)
Common to all, as to details: 10 µM unless noted

`Cc1ccc(Cl)cc1N1CCN(C(=O)[C@@H]2C[C@@H]2c2ccc(F)cc2)CC1`: the growth is 114% (inactive) in the test on DU-145 prostate; 75.6% (inactive) with K-562 leukemia; 95% (inactive) in the test on MALME-3M melanoma; 102% (inactive) in the test on MDA-MB-231 breast; 103% (inactive) with RXF 393 renal; 90.1% (inactive) in the test on SF-268 CNS. Also, the growth is 88.9% (inactive) in the test with SF-295 CNS, 95.6% (inactive) in the test on SF-539 CNS, 95.4% (inactive) with UACC-257 melanoma and 93.4% (inactive) in the test on M14 melanoma.
For the compound `CC(C)=CCc1cc(O)c(O)c2oc3cc(O)cc(O)c3c(=O)c12`, the growth with DU-145 prostate was 55.8% (inactive); in the test with K-562 leukemia, 67% (inactive); in the test with MALME-3M melanoma, 91.3% (inactive); with MDA-MB-231 breast, 55.5% (inactive); in the test on RXF 393 renal, 84.6% (inactive); in the test on SF-268 CNS, 49.7% (inactive). Also, the growth in the test on SF-295 CNS was 77.9% (inactive); in the test on SF-539 CNS, 64.8% (inactive); in the test on UACC-257 melanoma it was 98.2% (inactive); in the test on M14 melanoma it was 63.9% (inactive).
In the case of `COc1ccc(CN2CCc3c(Cl)nc(N)nc3C2=O)c(OC)c1`, the growth is 20.8% [100 µM] (inactive) with DU-145 prostate; 14.8% [100 µM] (inactive) with K-562 leukemia; 27.8% [100 µM] (inactive) in the test with MALME-3M melanoma; 6.36% [100 µM] (active) in the test with MDA-MB-231 breast; -20.2% [100 µM] (active) with RXF 393 renal; -22.4% [100 µM] (active) with SF-268 CNS. The growth was 41.6% [100 µM] (inactive) in the test with SF-295 CNS, -25.3% [100 µM] (active) with SF-539 CNS, 25.5% [100 µM] (inactive) with UACC-257 melanoma and -70.8% [100 µM] (active) in the test with M14 melanoma.
On to `CCCO/N=C/c1ccccn1`, for which the growth in the test with DU-145 prostate is 102% (inactive) and 111% (inactive); with K-562 leukemia, 99.5% (inactive) and 103% (inactive); with MALME-3M melanoma, 110% (inactive) and 105% (inactive); in the test with MDA-MB-231 breast, 103% (inactive) and 111% (inactive); in the test with RXF 393 renal, 112% (inactive) and 122% (inactive); with SF-268 CNS, 96.4% (inactive) and 104% (inactive). Also, the growth in the test with SF-295 CNS was 131% (inactive) and 95.3% (inactive); in the test with SF-539 CNS, 110% (inactive) and 95% (inactive); in the test with UACC-257 melanoma, 102% (inactive) and 96.8% (inactive); with M14 melanoma it was 105% (inactive) and 103% (inactive).
Turning to `CCc1c2c(nc3ccc(OCc4ccc(B5OC(C)(C)C(C)(C)O5)cc4)cc13)-c1cc3c(c(=O)n1C2)COC(=O)[C@]3(O)CC`, the growth in the test with DU-145 prostate was 3.05% (active); in the test on K-562 leukemia it was 19.8% (inactive); in the test with MALME-3M melanoma, -6.1% (active); with MDA-MB-231 breast it was 34.2% (inactive); in the test with RXF 393 renal, -25.7% (active); with SF-268 CNS, 5.96% (active). For the same compound, the growth in the test with SF-295 CNS was 5.44% (active); in the test with SF-539 CNS it was -35.6% (active); in the test with UACC-257 melanoma it was -9.18% (active); in the test on M14 melanoma it was 2.91% (active).
For the compound `CC1=CC(C)(C)NC(=S)N1c1ccc(Cl)cc1`, the growth in the test with DU-145 prostate was 105% (inactive) and 110% (inactive); in the test with K-562 leukemia, 97.7% (inactive) and 92.6% (inactive); in the test on MALME-3M melanoma, 99.7% (inactive); in the test on MDA-MB-231 breast it was 101% (inactive) and 99.3% (inactive); in the test on RXF 393 renal it was 104% (inactive) and 121% (inactive); with SF-268 CNS, 101% (inactive) and 100% (inactive). Also, the growth in the test with SF-295 CNS was 101% (inactive) and 111% (inactive); with SF-539 CNS it was 98.7% (inactive) and 106% (inactive); in the test on UACC-257 melanoma, 98.6% (inactive) and 105% (inactive); in the test with M14 melanoma, 102% (inactive) and 95% (inactive).
For `N#Cc1c(-c2cccc(F)c2)cc(-c2cccnc2)[nH]c1=O`, the growth with DU-145 prostate is 107% (inactive); in the test on K-562 leukemia it was 95.3% (inactive); with MALME-3M melanoma, 103% (inactive); in the test with MDA-MB-231 breast, 104% (inactive); in the test on RXF 393 renal, 112% (inactive); with SF-268 CNS it was 103% (inactive). Also, the growth in the test on SF-295 CNS was 102% (inactive); with SF-539 CNS, 99.3% (inactive); with UACC-257 melanoma, 112% (inactive); with M14 melanoma, 102% (inactive).
On to `CCCCCC#CC1OC23CCCCC2C(C#N)(C(=N)O3)C1(C#N)C#N` (stereo not given), for which the growth is 102% (inactive) in the test on DU-145 prostate; 84% (inactive) with K-562 leukemia; 98% (inactive) with MALME-3M melanoma; 95.8% (inactive) with MDA-MB-231 breast; 105% (inactive) with RXF 393 renal; 102% (inactive) in the test on SF-268 CNS. Moreover, the growth is 98.5% (inactive) in the test with SF-295 CNS, 100% (inactive) with SF-539 CNS, 78.6% (inactive) with UACC-257 melanoma and 93.7% (inactive) in the test with M14 melanoma.
With `CCCCC1=C(Br)C(=O)c2nc(C)ccc2C1=O`, the growth was 101% (inactive) in the test with DU-145 prostate; 34% (inactive) in the test on K-562 leukemia; 83.6% (inactive) with MALME-3M melanoma; 80.9% (inactive) with MDA-MB-231 breast; 90.4% (inactive) with RXF 393 renal; 92.8% (inactive) in the test with SF-268 CNS. Moreover, the growth is 103% (inactive) in the test with SF-295 CNS, 92.6% (inactive) in the test with SF-539 CNS, 94% (inactive) in the test with UACC-257 melanoma and 96% (inactive) in the test with M14 melanoma.
As for `CCNC(=O)Oc1ccc(/C(=C(/C)Cc2ccc(OC)cc2)c2ccc(OCCN(CC)CC)cc2)cc1`, the growth in the test on DU-145 prostate is 77.3% (inactive); in the test on K-562 leukemia, -45.2% (active); in the test on MALME-3M melanoma, -17.8% (active); with MDA-MB-231 breast, 45% (inactive); in the test with RXF 393 renal, 49.7% (inactive); in the test on SF-268 CNS it was 67.1% (inactive). Besides, the growth was 40.8% (inactive) in the test on SF-295 CNS, 74.5% (inactive) in the test on SF-539 CNS, -56.3% (active) in the test on UACC-257 melanoma and -63.6% (active) in the test with M14 melanoma.
On to `Cc1ccc(C(=O)Nc2nc3c(s2)CN(Cc2ccccc2)CC3)cn1`, for which the growth is 98% (inactive) in the test with DU-145 prostate; 36.8% (inactive) with K-562 leukemia; 87.1% (inactive) in the test on MALME-3M melanoma; 100% (inactive) in the test on MDA-MB-231 breast; 102% (inactive) in the test on RXF 393 renal; 91% (inactive) in the test with SF-268 CNS. Also, the growth with SF-295 CNS is 89.6% (inactive); with SF-539 CNS, 103% (inactive); in the test with UACC-257 melanoma it was 92.9% (inactive); in the test on M14 melanoma, 79.9% (inactive).
Take `[2H]C([2H])([2H])Oc1cc(F)ccc1/C=C/C(=O)/C=C(/C=C/c1ccc(F)cc1OC([2H])([2H])[2H])OB(F)F`: the growth in the test with DU-145 prostate is 30.5% (inactive); in the test with K-562 leukemia it was 18% (inactive); in the test with MALME-3M melanoma it was 33.1% (inactive); with MDA-MB-231 breast, 53% (inactive); in the test with RXF 393 renal it was 1.06% (active); with SF-268 CNS, 56.7% (inactive). Further, the growth in the test with SF-295 CNS was 59.5% (inactive); in the test on SF-539 CNS it was 93.2% (inactive); with UACC-257 melanoma, 48.9% (inactive); with M14 melanoma, 8.14% (active).
